Only some compounds are listed: those with a hit (about 1.6% of all), similar ones and a draw of the others.
VLA-4 inh: inhibition in human VLA-4 binding assay, primary screen, VLA-4 allosteric modulator project, MLPCN library, flow cytometry, VLA-4 expressing cells; Integrin alpha-4 (Homo sapiens), P13612; 330,000 compounds, 0.2% hits; ligand binding flow cytometry; inhibition, % (about 7 µM as worked out from the volumes in the protocol); in the data active = inhibition above about 50%
PKA-R1A act: activators of PKA-R1A holoenzyme, primary screen, biochemical, fluorescence polarization, Cy5-IP20, bovine R1A, mouse PKAc; 340,000 compounds, 0.083% hits; activation, % at 11.4 µM; AID 504707, 2011; PKA-R1A dissociation; scaled: DMSO 0%, 113 µM cGMP 100%; cAMP-dependent protein kinase type I-alpha regulatory subunit (Bos taurus) + …;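 active = percent activation above the mean of all tested compounds plus 3 SD, cut at about 19% in these data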;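 note: higher means more PKAc released from R1A so a rise in polarization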
NRP1-CendR mod: modulators of CendR peptide binding to NRP-1, primary screen, biochemical, fluorescence polarization, uHTS. 360,000 compounds, 0.85% hits. inhibition, % at 25 µM. Neuropilin-1 (Homo sapiens), O14786. FAM-RPARPAR peptide binding to NRP-1;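 active = inhibition or corrected inhibition above about 18%, plus a signal ratio from 0.5 to 1.5, limit read from the data, passing the limit was not always enough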
Target sequence (O14786 whole entry, looked up): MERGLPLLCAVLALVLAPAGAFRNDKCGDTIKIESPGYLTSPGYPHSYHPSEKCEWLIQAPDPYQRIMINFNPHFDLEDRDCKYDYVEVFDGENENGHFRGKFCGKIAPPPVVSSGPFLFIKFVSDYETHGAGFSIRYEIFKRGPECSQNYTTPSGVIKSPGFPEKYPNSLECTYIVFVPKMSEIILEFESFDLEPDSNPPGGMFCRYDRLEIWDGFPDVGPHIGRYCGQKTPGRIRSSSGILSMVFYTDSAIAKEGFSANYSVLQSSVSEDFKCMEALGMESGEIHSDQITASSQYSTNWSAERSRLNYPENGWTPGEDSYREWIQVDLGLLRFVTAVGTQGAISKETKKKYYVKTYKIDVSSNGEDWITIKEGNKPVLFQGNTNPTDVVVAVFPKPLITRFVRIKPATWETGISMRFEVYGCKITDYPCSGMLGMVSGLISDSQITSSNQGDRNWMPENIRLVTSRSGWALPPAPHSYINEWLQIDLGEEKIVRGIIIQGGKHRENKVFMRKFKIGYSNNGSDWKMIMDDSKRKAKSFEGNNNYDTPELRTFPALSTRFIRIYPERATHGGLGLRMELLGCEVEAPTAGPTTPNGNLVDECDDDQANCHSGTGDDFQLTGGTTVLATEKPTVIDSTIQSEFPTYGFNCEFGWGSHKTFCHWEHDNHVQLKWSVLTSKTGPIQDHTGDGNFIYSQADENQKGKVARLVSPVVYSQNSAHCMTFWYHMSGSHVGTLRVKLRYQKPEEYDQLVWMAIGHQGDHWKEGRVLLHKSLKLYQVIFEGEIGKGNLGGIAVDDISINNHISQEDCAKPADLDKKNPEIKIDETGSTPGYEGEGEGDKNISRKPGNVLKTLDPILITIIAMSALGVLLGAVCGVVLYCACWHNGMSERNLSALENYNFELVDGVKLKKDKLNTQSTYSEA
ATG4B inh: ATG4B protease inhibitors, primary screen, biochemical, fluorescence, uHTS. inhibition, % at 8.33 µM. 340,000 compounds, 0.51% hits. ATG4B cleavage of LC3-PLA2, NBD-HPC fluorescence, 1 h. AID 504462, 2011; in the data active = inhibition above about 40%
PKA-R2B activ: activators of PKA-R2B holoenzyme, primary screen, biochemical, fluorescence polarization, Cy5-IP20, human; PKA-R2B holoenzyme dissociation; R2B truncated from residue 108, S112A mutant; 0% DMSO only, 100% 113 µM cGMP; AID 504700, 2011; 340,000 compounds, 0.079% hits; activation, % at 11.4 µM;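 active = activation above a cutoff set at the mean over all compounds plus 3 SD, cut at about 18% in these data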;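 note: higher means more holoenzyme dissociation and a rise in polarization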
Active calls of the source: *; · = no result shown.

SMILES	VLA-4 inh	PKA-R1A act	NRP1-CendR mod	ATG4B inh	PKA-R2B activ
Cc1ccc2c(c1)C(c1ccncc1)=NNC(c1ccc(F)cc1)=N2	15	1	36*	-6	-4
CC(C)Cn1cnc2c1c(=O)n(CC(=O)O)c(=O)n2Cc1ccccc1	15	-3	-4	-2	-11
CCOC(=O)C1=C(C)NC2=C(C(=O)c3ccccc32)C1c1cccnc1 (stereo not drawn)	2	7	40*	1	2
Cc1n[nH]c(=O)n1-c1ccc(C(C)(C)C)cc1	-5	2	21*	-14	0
CC(C)(C)NC(=S)NNC(=O)c1ccccc1Cl	5	-6	-1	0	-9
COCCn1c(C)cc(C(=O)COC(=O)/C=C/c2c(C)nn(C3CCS(=O)(=O)C3)c2Cl)c1C (stereo not drawn)	17	-5	6	-7	-4
Cc1ccccc1Nc1ccc2nonc2c1[N+](=O)[O-]	1	-4	-3	-8	-5
O=C(/C=C/c1ccc(-c2ccccc2[N+](=O)[O-])o1)c1ccco1	2	-5	28*	-1	3
CCOC(=O)c1ccc(NC(=S)NCc2ccccc2)cc1	25	-9	-5	33	-6
Clc1ccc2c(N/N=C/c3cccnc3)ccnc2c1	-10	5	-7	-4	-7
CC(C)(C)NC(=O)C(C1CC1)n1c(-c2ccccc2)nc2ccccc21 (stereo not drawn)	·	·	-4	·	·
CCC(CC)N1CCN(CC2CC=CCC2)CC1 (stereo not drawn)	-5	3	23*	-3	-3
CCN1CCN(c2ncc(C(=O)N3CCN(c4ccccc4OC)CC3)c3ccccc23)CC1	·	1	22*	-13	3
O=C(O)COc1ccccc1/C=C1\SC(=S)N(c2cccnc2)C1=O	-8	·	·	6	·
COc1ccc(CN2C(=O)c3ccccc3C2c2nnnn2-c2ccc3c(c2)OCCO3)cc1 (stereo not drawn)	·	·	-2	·	·
COC(=O)[C@@]12C[C@@H](CC(=O)N3CCN(C(=O)C4CC4)CC3)C(=O)N(Cc3ccc4c(c3)OCO4)C1=CCC(C)(C)C2	·	·	-3	·	·
COc1cc(/C=N\NC(=O)C(C)(C)O)ccc1OC/C=C/c1ccccc1	13	-7	3	-5	0
Cc1ccc(Cl)cc1-c1cc(C(=O)Nc2ccc(F)cc2)[nH]n1	·	·	-1	·	·
COc1ccc(-c2cc(C(F)(F)F)nc(SCCC(=O)Nc3cc(C)on3)n2)cc1	-5	0	9	-9	0
O=C(c1ccc([N+](=O)[O-])cc1Cl)N1CCN(Cc2ccccc2)CC1	·	-3	10	·	2
Cc1ccc2nc(-c3ccc(O)cc3)oc2c1	14	3	-40	-3	-15
Cc1cccc(NC(=O)c2cc3c(=O)n4ccccc4nc3n(CC(C)C)c2=N)c1	68*	5	7	0	-2
Nn1c(SCC(=O)NCCC2=CCCCC2)nnc1C(F)(F)F	-7	-7	28*	10	-1
Cc1ccc(C(=O)N/C(=C\c2sccc2C)C(=O)NCc2ccco2)cc1	7	1	39*	8	-1
CC(=O)C(=Cc1ccc(Cl)cc1)C(=O)c1ccccc1	·	·	22*	·	·
SMILES	VLA-4 inh	PKA-R1A act	NRP1-CendR mod	ATG4B inh	PKA-R2B activ
COc1ccc(NC(=O)Cn2nnc(C(=O)NCc3cccs3)c2N)c(OC)c1	8	2	-4	-5	-11
O=S(=O)(O)c1cc(O)c2ccc(Nc3ccccc3)cc2c1	·	4	-4	3	0
CCNC(=O)C1(C)CCCN(Cc2cccc3c(OC)cc(C(=O)OCC)cc23)C1 (stereo not drawn)	·	·	-11	·	·
O=C1COc2ccc(C(=O)COC(=O)COc3ccccc3[N+](=O)[O-])cc2N1	-5	-1	25*	2	3
COC(=O)C[C@H]1C=C[C@H](NC(=O)Nc2ccccc2)[C@@H](CO)O1	·	·	-9	·	·
COc1ccc(-c2cc(C)no2)cc1S(=O)(=O)NCc1cccc(C)c1	0	-4	36*	-2	1
CC(C)c1ccc(NC2CCCN(C(=O)c3cscn3)C2)cc1 (stereo not drawn)	19	-16	21*	7	-11
COc1cc(CCCN2C(=O)C(=O)NC[C@@H]2Cc2ccc(O)cc2)cc(OC)c1OC	2	-2	8	-11	10
CC(C)C(C(=O)O)N1C(=O)/C(=C/C=C/c2ccco2)SC1=S (stereo not drawn)	-3	1	-171	65*	0
CCN(C(=O)CSc1nnc(-c2ccccc2Cl)n1C1CCCC1)C1CCS(=O)(=O)C1 (stereo not drawn)	2	-3	20*	1	-3
O=C1C(Cl)=C(NS(=O)(=O)c2ccc([N+](=O)[O-])cc2)C(=O)c2ccccc21	2	1	26*	-8	9
O=C(Nc1ccccc1Cl)NC1(C(=O)NCc2cccnc2)CCCCC1	7	-8	25*	2	-6
CCCCC1=CC2=C(c3ccco3)C(=O)C(C)(OC(=O)c3ccc(OC)cc3)C(=O)C2=CN1CCOC (stereo not drawn)	5	-1	28*	-9	-5
N#Cc1ccccc1OCC(=O)OCC(=O)c1ccc2c(c1)NC(=O)CO2	-2	7	12	-8	-4
CC(C)[C@@H](C(=O)N[C@@H](CCc1ccc(O)cc1)C(=O)O)N(C)C(=O)[C@H](CO)NC(=O)[C@@H](O)[C@H](N)CCCCCCCCl	·	·	-8	·	·
O=C(O)c1sccc1Oc1ccc(NS(=O)(=O)c2cccc(F)c2)cc1	7	-1	-7	6	2
O=C(NCC(=O)N1CCC(Cc2ccccc2)CC1)c1ccccc1F	·	6	32*	·	-1
COc1ccc(NC(=O)Cn2nnc(C(N)=O)c2N)c(OC)c1	-6	-1	33*	-2	-6
O=[N+]([O-])c1ccc(N2CCN(Cc3ccccc3)CC2)c2c1no[n+]2[O-]	·	2	-20	·	5

Bioassay records from PubChem BioAssay.
